# Measurements taken from the supplement of paper PMC11732987, “Enantioselective OTUD7B fragment discovery through chemoproteomics screening and high-throughput optimisation” (Communications Chemistry, 2025).
# A number with no mark means an inactive call.
# What was measured:
# Test in all cases: log2 ratio of Biotin-Ahx-Ub-VS probe labelling (fragment/DMSO); higher = less target engagement (more negative = stronger competition), active = hit call of the paper (q ≤ 0.05, log2 ratio ≤ -1)
# Settings in all cases: compound concentration: 200 uM; treatment time: 3 h
# [1] = target: T1, OTUD6B (UniProt Q8N6M0)
# T1 sequence (whole entry): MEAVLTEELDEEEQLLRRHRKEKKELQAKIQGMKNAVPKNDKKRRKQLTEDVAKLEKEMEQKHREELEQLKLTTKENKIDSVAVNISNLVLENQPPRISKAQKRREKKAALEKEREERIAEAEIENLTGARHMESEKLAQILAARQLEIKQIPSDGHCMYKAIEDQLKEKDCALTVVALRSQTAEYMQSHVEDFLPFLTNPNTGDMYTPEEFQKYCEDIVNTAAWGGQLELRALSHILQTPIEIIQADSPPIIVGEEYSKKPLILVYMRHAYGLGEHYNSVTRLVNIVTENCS
# Outline: (§1)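 HEK293T lysate, 495 µg per sample in Tris/CHAPS/IGEPAL buffer with protease inhibitors, was treated in triplicate with fragment at 200 µM or vehicle for 3 h and then with Biotin-Ahx-Ub-VS at 0.5 µM final for 1 h. Labelled DUBs were NeutrAvidin-enriched, digested with LysC and trypsin, and run by diaPASEF LC-MS/MS. Spectronaut label-free quantities were global-median-normalised, and values are average log2 fragment/vehicle ratios by unpaired t-test on proteins with ≥2 unique peptides.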
# [2] = target: T2, OTUD7B (UniProt Q6GQQ9)
# T2 sequence (whole entry): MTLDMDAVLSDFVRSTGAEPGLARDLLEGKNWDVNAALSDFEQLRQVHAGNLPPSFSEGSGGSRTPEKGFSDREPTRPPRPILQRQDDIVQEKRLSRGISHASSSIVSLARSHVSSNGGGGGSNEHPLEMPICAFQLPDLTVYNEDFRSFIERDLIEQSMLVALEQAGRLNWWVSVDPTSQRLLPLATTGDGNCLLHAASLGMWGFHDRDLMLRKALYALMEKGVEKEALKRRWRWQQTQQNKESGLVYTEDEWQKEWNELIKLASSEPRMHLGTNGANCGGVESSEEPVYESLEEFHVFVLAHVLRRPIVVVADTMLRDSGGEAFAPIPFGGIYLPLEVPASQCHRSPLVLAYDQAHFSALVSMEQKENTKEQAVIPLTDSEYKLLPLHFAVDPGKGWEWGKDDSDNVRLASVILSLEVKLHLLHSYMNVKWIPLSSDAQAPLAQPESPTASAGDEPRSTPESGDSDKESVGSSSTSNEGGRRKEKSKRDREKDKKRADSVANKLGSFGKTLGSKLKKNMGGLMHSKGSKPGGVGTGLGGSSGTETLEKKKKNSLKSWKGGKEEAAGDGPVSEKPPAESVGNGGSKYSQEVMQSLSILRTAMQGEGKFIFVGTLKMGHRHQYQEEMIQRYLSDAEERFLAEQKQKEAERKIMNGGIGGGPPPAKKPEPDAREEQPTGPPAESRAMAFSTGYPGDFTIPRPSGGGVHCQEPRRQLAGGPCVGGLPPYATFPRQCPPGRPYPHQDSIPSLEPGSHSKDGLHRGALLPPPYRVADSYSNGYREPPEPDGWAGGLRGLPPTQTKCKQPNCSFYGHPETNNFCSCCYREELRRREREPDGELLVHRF
# Outline: as §1
# [3] = target: PRPF8 (UniProt Q6P2Q9)
# Outline: as §1
# [4] = target: T3, PSMD7 (UniProt P51665)
# T3 sequence (whole entry): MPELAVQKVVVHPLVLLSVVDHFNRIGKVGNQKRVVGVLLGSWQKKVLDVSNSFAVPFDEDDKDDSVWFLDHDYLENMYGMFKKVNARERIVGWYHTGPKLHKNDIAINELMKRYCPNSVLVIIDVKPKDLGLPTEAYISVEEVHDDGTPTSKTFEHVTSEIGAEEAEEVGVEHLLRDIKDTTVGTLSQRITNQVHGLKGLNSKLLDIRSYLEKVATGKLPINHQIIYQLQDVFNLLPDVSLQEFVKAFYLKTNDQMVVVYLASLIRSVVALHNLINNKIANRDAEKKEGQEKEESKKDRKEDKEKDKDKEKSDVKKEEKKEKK
# Outline: as §1
# [5] = target: UCHL1 (UniProt P09936)
# Sequence of UCHL1 (P09936 whole entry, looked up): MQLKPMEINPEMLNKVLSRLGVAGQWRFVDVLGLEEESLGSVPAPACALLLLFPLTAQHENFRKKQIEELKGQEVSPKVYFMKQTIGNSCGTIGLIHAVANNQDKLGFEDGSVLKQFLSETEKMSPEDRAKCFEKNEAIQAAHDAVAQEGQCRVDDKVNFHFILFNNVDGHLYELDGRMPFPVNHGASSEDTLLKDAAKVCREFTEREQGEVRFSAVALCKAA
# Outline: as §1
# [6] = target: T4, UCHL3 (UniProt P15374)
# T4 sequence (whole entry): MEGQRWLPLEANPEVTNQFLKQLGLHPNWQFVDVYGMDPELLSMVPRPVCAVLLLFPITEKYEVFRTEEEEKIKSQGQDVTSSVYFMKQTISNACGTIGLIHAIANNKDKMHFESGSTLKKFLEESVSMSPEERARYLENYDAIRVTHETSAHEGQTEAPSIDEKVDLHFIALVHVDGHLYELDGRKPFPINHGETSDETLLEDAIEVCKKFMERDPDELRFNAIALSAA
# Outline: as §1
# [7] = target: T5, UCHL5 (UniProt Q9Y5K5)
# T5 sequence (whole entry): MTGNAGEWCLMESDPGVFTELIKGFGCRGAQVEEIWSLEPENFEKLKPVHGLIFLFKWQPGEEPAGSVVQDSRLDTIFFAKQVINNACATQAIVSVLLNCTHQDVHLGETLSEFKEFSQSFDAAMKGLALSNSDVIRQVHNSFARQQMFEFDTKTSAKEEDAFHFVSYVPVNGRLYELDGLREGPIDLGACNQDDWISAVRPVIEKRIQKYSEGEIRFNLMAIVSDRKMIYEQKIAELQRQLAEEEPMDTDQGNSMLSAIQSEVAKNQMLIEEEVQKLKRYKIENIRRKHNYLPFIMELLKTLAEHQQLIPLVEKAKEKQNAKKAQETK
# Outline: as §1
# [8] = target: USP10 (UniProt Q14694)
# Sequence of USP10 (Q14694 whole entry): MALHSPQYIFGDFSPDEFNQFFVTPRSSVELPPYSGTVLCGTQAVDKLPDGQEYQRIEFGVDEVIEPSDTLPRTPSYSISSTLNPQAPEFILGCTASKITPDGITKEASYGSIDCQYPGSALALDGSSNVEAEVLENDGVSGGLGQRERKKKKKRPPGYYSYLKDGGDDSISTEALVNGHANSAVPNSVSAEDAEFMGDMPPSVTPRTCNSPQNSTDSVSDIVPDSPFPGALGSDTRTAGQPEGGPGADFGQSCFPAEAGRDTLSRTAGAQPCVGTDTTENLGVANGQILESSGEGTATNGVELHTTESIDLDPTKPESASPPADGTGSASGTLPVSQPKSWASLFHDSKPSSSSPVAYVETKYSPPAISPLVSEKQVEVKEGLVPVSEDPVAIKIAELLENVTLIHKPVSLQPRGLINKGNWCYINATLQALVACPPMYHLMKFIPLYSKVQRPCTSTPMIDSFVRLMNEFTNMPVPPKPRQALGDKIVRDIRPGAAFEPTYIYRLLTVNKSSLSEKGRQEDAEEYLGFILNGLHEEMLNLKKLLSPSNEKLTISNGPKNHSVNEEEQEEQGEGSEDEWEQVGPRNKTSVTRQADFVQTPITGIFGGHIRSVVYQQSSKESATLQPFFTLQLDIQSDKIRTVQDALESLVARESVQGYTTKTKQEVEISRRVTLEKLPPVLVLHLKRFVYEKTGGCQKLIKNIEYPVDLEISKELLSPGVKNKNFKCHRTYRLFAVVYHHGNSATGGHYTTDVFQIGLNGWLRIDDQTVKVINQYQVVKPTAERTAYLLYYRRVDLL
# Outline: as §1
# [9] = target: T6, USP15 (UniProt Q9Y4E8)
# T6 sequence (whole entry): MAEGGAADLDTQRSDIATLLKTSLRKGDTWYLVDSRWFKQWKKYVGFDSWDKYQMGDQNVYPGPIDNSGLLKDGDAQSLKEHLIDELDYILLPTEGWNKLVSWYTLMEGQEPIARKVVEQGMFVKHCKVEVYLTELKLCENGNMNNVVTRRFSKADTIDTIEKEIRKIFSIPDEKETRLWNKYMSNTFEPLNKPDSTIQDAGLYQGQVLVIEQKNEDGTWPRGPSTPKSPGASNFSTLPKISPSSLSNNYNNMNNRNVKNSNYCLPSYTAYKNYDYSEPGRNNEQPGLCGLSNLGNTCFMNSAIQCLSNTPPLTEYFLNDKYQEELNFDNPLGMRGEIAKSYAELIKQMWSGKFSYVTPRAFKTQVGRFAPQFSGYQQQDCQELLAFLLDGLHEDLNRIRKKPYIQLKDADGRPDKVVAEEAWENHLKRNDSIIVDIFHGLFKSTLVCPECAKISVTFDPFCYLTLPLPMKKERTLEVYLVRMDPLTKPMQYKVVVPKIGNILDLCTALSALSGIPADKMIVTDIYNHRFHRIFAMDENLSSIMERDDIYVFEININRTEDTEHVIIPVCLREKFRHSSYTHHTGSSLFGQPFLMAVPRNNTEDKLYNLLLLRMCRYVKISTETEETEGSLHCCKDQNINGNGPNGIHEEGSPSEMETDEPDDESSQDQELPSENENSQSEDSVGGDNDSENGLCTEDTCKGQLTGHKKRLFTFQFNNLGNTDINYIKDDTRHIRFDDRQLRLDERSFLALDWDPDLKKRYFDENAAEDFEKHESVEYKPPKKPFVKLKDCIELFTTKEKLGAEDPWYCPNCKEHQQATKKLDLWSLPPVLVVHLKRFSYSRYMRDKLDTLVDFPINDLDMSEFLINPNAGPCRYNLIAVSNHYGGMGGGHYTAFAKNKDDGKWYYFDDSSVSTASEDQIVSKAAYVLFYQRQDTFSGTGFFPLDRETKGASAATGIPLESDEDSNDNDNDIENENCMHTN
# Outline: as §1
# [10] = target: USP16 (UniProt Q9Y5T5)
# Sequence of USP16 (Q9Y5T5 whole entry, looked up): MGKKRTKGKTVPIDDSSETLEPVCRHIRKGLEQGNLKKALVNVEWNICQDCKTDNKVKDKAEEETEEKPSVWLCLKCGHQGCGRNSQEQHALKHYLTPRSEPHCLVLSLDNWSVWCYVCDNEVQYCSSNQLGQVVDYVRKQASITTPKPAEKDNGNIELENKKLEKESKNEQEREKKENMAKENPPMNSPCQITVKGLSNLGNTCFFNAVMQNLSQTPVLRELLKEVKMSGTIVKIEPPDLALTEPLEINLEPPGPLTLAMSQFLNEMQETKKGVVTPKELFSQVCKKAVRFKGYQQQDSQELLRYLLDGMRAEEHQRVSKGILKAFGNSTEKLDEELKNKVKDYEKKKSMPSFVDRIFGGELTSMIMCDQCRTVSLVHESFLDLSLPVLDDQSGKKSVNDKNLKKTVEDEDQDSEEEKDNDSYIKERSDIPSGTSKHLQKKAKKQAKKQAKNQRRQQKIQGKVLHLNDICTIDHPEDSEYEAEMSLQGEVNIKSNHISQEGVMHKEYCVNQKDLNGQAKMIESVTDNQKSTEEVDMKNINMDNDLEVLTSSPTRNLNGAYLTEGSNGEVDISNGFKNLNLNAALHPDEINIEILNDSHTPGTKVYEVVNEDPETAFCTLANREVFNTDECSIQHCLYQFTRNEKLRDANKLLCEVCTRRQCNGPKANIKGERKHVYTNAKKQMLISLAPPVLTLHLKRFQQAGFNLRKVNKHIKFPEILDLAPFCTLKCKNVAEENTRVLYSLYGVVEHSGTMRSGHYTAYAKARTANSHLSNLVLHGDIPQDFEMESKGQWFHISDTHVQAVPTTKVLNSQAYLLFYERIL
# Outline: as §1
smiles,measurement,setting,value
Cc1cccn2cc(CCNC(=O)CCl)nc12.Cl,log2 ratio of Biotin-Ahx-Ub-VS probe labelling,[1],-0.414
same,log2 ratio of Biotin-Ahx-Ub-VS probe labelling,[2],-0.338
same,log2 ratio of Biotin-Ahx-Ub-VS probe labelling,[3],0.19
same,log2 ratio of Biotin-Ahx-Ub-VS probe labelling,[4],-0.207
same,log2 ratio of Biotin-Ahx-Ub-VS probe labelling,[5],-1.98 (active)
same,log2 ratio of Biotin-Ahx-Ub-VS probe labelling,[6],0.136
same,log2 ratio of Biotin-Ahx-Ub-VS probe labelling,[7],-0.00232
same,log2 ratio of Biotin-Ahx-Ub-VS probe labelling,[8],-0.0824
same,log2 ratio of Biotin-Ahx-Ub-VS probe labelling,[9],-0.191
same,log2 ratio of Biotin-Ahx-Ub-VS probe labelling,[10],-0.607
